Experimental data from PubChem BioAssay (EPA / NIEHS).
Where “and” joins values, the source holds several entries; their conditions need not be identical. Identical values can stand only once. Results filed as inconclusive are left out. Some structures have more than one record in an assay (separate samples or runs), and their calls can disagree. Calls of active or inactive are those of the source. Rule for the calls, unless noted: active = hit-call score of the fitted dose curve at least 0.9, where 1 is the maximum; inconclusive = response in the unintended direction; inactive = score below 0.9.

What was measured:
[1] = read-out: sulfotransferase (SULT2A), SULT2A1 (gene 6822); assay: CLD_SULT2A_24hr: CellzDirect (CLD) Gene Expression Assay for sulfotransferase (SULT2A) at 24 hours (AID 2283694)
Procedure, shortened: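 Primary human hepatocytes from two donor preparations were dosed daily with fresh solutions, vehicle 0.2% DMSO. At 24 h, lysates went to quantitative nuclease protection (qNPA) with S1 digestion and chemiluminescent readout. Cytotoxicity was annotated from phase-contrast morphology.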

[2] = read-out: ABC Transporter (ABCB11), ABCB11 (gene 8647); assay: CLD_ABCB11_48hr: CellzDirect (CLD) Gene Expression Assay for ABC Transporter (ABCB11) at 48 hours (AID 2283697)
Procedure, shortened: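 Primary human hepatocytes from two donor preparations dosed daily for two days at multiple concentrations; 0.2% DMSO vehicle. ABCB11 mRNA at 48 h by quantitative nuclease protection assay, chemiluminescence; fitted for induction versus DMSO.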

[3] = read-out: Cytochrome P450 2B6 (Homo sapiens) (UniProt P20813); assay: CLD_CYP2B6_48hr: CellzDirect (CLD) Gene Expression Assay for xenobiotic metabolism (CYP2B6) at 48 hours (AID 2283699);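 note: actives raise transcript level above DMSO so potency reflects induction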
Procedure, shortened: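 Primary human hepatocytes dosed daily for two days over multiple concentrations, 0.2% DMSO vehicle; CYP2B6 mRNA quantified at 48 h by qNPA chemiluminescence. Induction fitted as gain of signal versus DMSO; cytotoxicity annotated by morphology.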

[4] = read-out: Cytochrome P450 2C9 (Homo sapiens) (UniProt P11712); assay: CLD_CYP2C9_48hr: CellzDirect (CLD) Gene Expression Assay for xenobiotic metabolism (CYP2C9) at 48 hours (AID 2283701; active = hit-call score of the fitted dose curve at least 0.9, where 1 is the maximum; inactive = score below 0.9)
Procedure, shortened: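 Primary human hepatocytes (two donor preparations) dosed daily for two days with test chemicals, 0.2% DMSO vehicle; harvested at 48 h. mRNA induction quantified by qNPA chemiluminescence, fitted for gain of signal against DMSO baseline; cytotoxicity annotated from phase-contrast morphology.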

[5] = CLD_ACTIN_48hr: CellzDirect (CLD) Gene Expression Assay for Baseline Control (Actin) at 48 hours (AID 2283702)
Procedure, shortened: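 Primary human hepatocytes (two donor preparations) dosed daily for two days with ToxCast chemicals at multiple concentrations versus 0.2% DMSO vehicle; harvested at 48 h. Actin mRNA measured as a background control by quantitative nuclease protection assay with chemiluminescence.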

[6] = read-out: xenobiotic metabolism (CYP1A2), CYP1A2 (gene 1544); assay: CLD_CYP1A2_48hr: CellzDirect (CLD) Gene Expression Assay for xenobiotic metabolism (CYP1A2) at 48 hours (AID 2283703)
Procedure, shortened: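 Primary human hepatocytes from two donor preparations were dosed daily for two days at multiple concentrations in 0.2% DMSO vehicle. CYP1A2 mRNA was measured at 48 hours by chemiluminescent quantitative nuclease protection assay, with gain of signal fitted versus DMSO and cytotoxicity annotated from morphology.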

[7] = read-out: Broad substrate specificity ATP-binding cassette transporter ABCG2 (Homo sapiens) (UniProt Q9UNQ0); assay: CLD_ABCG2_48hr: CellzDirect (CLD) Gene Expression Assay for ABC Transporter (ABCG2) at 48 hours (AID 2283704)
Procedure, shortened: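 Primary human hepatocytes from two donors, dosed daily for 2 days, 0.2% DMSO vehicle, several concentrations. ABCG2 mRNA at 48 h by qNPA chemiluminescence, gain fitted versus DMSO; cytotoxicity flagged by morphology.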

[8] = read-out: xenobiotic metabolism (CYP1A1), CYP1A1 (gene 1543); assay: CLD_CYP1A1_48hr: CellzDirect (CLD) Gene Expression Assay for xenobiotic metabolism (CYP1A1) at 48 hours (AID 2283705)
Procedure, shortened: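 Primary human hepatocytes from two donors dosed daily for two days at multiple concentrations, 0.2% DMSO vehicle; CYP1A1 mRNA induction at 48 h by qNPA chemiluminescence. Cytotoxicity noted by phase-contrast morphology.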

[9] = read-out: organic anion transporter (SLCO1B1), SLCO1B1 (gene 10599); assay: CLD_SLCO1B1_48hr: CellzDirect (CLD) Gene Expression Assay for organic anion transporter (SLCO1B1) at 48 hours (AID 2283707)
Procedure, shortened: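 Primary human hepatocytes from two donor preparations dosed daily for two days with multiple concentrations, 0.2% DMSO vehicle. SLCO1B1 mRNA at 48 h by quantitative nuclease protection assay, chemiluminescence; gain-of-signal fitted versus DMSO.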

[10] = read-out: alkyl and aryl transferase (GSTA2), GSTA2 (gene 2939); assay: CLD_GSTA2_48hr: CellzDirect (CLD) Gene Expression Assay for alkyl and aryl transferase (GSTA2) at 48 hours (AID 2283708);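 note: active means mRNA induction above DMSO vehicle baseline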
Procedure, shortened: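 Primary human hepatocytes dosed daily for two days (0.2% DMSO vehicle), harvested at 48 h. GSTA2 mRNA induction measured by quantitative nuclease protection assay with chemiluminescent imaging, fitted for gain of signal relative to DMSO.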

[11] = read-out: glucuronosyltransferase (UGT1A1), UGT1A1 (gene 54658); assay: CLD_UGT1A1_48hr: CellzDirect (CLD) Gene Expression Assay for glucuronosyltransferase (UGT1A1) at 48 hours (AID 2283709);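 note: actives increase expression relative to DMSO so potency refers to induction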
Procedure, shortened: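 Human primary hepatocytes dosed daily for two days (0.2% DMSO vehicle), harvested at 48 h. UGT1A1 mRNA induction measured by quantitative nuclease protection assay with chemiluminescence; gain of signal versus DMSO; cytotoxicity flagged from morphology.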

[12] = read-out: sulfotransferase (SULT2A), SULT2A1 (gene 6822); assay: CLD_SULT2A_48hr: CellzDirect (CLD) Gene Expression Assay for sulfotransferase (SULT2A) at 48 hours (AID 2283710);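 note: hits raise SULT2A1 transcript above the 0.2% DMSO vehicle baseline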
Procedure, shortened: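 Primary human hepatocytes (two donor preparations) dosed daily for two days with chemicals at multiple concentrations, vehicle 0.2% DMSO; SULT2A1 mRNA induction at 48 h by quantitative nuclease protection assay, chemiluminescent read-out, fitted for gain of signal versus DMSO.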

[13] = read-out: HMG-CoA synthase (HMGCS2), HMGCS2 (gene 3158); assay: CLD_HMGCS2_48hr: CellzDirect (CLD) Gene Expression Assay for HMG-CoA synthase (HMGCS2) at 48 hours (AID 2283711)
Procedure, shortened: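 Primary human hepatocytes from two donors dosed daily for two days, 0.2% DMSO vehicle. HMGCS2 mRNA measured 48 h after dosing by quantitative nuclease protection assay with chemiluminescent read-out; induction fitted relative to DMSO, cytotoxicity flagged by microscopy.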

[14] = CEETOX_H295R_MTT_cell_viability: Viability Assessment in the CeeTox HT-H295R MTT Assay (AID 2283718; active = hit-call score of the fitted dose curve at least 0.9, where 1 is the maximum; inactive = score below 0.9;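 for AC50: curve fitted both ways so AC50 may mark viability loss or gain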)
Procedure, shortened: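 MTT reduction (0.5 mg/ml, 4 h at 37 C; absorbance at 570 and 650 nm) gave viability as background-corrected percent change versus controls. H295R cells had 48 h forskolin (10 uM) prestimulation, then 48 h chemical exposure at 0.1% DMSO.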

[15] = Tanguay_ZF_120hpf_ActivityScore_legacy: (Legacy) Oregon State University Tanguay Lab 120 Hour Post-fertilization zebrafish Assay Score for Activity (AID 2283742);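 for AC50: dechorionated Tropical 5D wild-type zebrafish embryos held singly per well; static exposure from 6 hpf until 120 hpf at 28 °C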
Procedure, shortened: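 Embryos are staged, enzymatically dechorionated at 4 hpf, placed individually at 6 hpf, then held in test chemical (0.64% DMSO) at 28C until 120 hpf. Mortality and malformations are scored by brightfield, with non-mortality endpoints skipped for dead embryos.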

[16] = STM_H9_OrnithineISnorm_perc: Stemina devTOX quickPredict H9 human embryonic stem cell (hESC)-based Assay for Ornithine (ORN) Metabolite Biomarker, Normalized (AID 2283712; active = hit-call score of the fitted dose curve at least 0.9, where 1 is the maximum; inactive = score below 0.9;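 note: ornithine released into spent medium during last day measured by mass spectrometry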)
Procedure, shortened: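 H9 human embryonic stem cells kept pluripotent receive test chemical over 72 h, refreshed daily by media exchange. Media from the closing 24 h is deproteinized and analysed by UPLC-HRMS on an amide column; ornithine signal is scaled to labelled standard and vehicle.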

[17] = STM_H9_CystineISnorm_perc: Stemina devTOX quickPredict H9 human embryonic stem cell (hESC)-based Assay for Cystine (CYSS) Metabolite Biomarker, Normalized (AID 2283713; active = hit-call score of the fitted dose curve at least 0.9, where 1 is the maximum; inactive = score below 0.9)
Procedure, shortened: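 H9 hESC, pluripotent; compound 72h, re-dosed q24h with medium change. Last-24h medium → 40% acetonitrile deproteinization → UPLC-HRMS. CYSS area / C13-CYSS standard, then % of 0.1% DMSO median.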

[18] = STM_H9_OrnCyssISnorm_ratio: Stemina devTOX quickPredict H9 human embryonic stem cell (hESC)-based Assay for Ornithine (ORN):Cystine (CYSS) Ratio (AID 2283714)
Procedure, shortened: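 Steps: H9 hESCs in pluripotent state dosed 72h, medium plus compound renewed every 24h; conditioned medium from the final 24h deproteinized in 40% acetonitrile; ORN and CYSS quantified by UPLC-HRMS with C13 spike-ins; ratio relative to vehicle.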

[19] = read-out: ABC Transporter (ABCB1), ABCB1 (gene 5243); assay: CLD_ABCB1_48hr: CellzDirect (CLD) Gene Expression Assay for ABC Transporter (ABCB1) at 48 hours (AID 2283695)
Procedure, shortened: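 Primary human hepatocytes from two donor preparations dosed daily on two consecutive days with 0.2% DMSO vehicle. Harvest at 48 h. ABCB1 mRNA quantified by qNPA with chemiluminescence and fitted for gain of signal versus DMSO.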

Measured: AC50

Broad substrate specificity ATP-binding cassette transporter ABCG2 (Homo sapiens), sequence (Q9UNQ0 whole entry, looked up): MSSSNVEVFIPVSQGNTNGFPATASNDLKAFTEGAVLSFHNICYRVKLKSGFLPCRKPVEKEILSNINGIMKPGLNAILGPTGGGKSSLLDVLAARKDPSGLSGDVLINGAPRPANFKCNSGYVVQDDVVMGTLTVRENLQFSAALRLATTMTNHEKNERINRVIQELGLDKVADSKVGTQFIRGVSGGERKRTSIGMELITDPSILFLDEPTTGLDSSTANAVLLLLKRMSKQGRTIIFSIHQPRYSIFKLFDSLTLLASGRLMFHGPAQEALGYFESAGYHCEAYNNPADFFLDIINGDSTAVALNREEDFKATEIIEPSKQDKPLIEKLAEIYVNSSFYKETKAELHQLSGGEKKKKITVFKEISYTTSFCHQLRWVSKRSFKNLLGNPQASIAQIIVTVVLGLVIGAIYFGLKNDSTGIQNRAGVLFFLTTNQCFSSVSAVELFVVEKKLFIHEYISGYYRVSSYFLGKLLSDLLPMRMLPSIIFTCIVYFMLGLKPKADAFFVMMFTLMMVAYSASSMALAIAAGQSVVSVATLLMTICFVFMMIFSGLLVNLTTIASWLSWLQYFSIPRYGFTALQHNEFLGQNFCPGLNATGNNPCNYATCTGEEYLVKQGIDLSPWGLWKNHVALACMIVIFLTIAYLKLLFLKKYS

COc1nc(C)nc(NC(=O)NS(=O)(=O)c2ccccc2CCC(F)(F)F)n1
active: [3] 2.5 µM and 990 nM and 836 nM | [6] 8.01 µM
inactive: [1] | [2] | [4] | [5] | [6] | [7] | [8] | [9] | [10] | [11] | [12] | [13]

COP(=S)(OC)Oc1nc(Cl)c(Cl)cc1Cl
active: [3] 7.69 µM | [6] 5.26 µM
inactive: [1] | [4] | [7] | [8] | [9] | [10] | [11] | [14] | [15]

CCOC(=O)C(Cl)Cc1cc(-n2nc(C)n(C(F)F)c2=O)c(F)cc1Cl (centres undefined)
inactive: [1] | [4] | [8] | [10] | [11] | [12]
active: [3] 20 µM | [14] 41.2 nM | [15] 2.02 µM

C=CCC1=C(C)[C@@H](OC(=O)[C@@H]2[C@@H](C=C(C)C)C2(C)C)CC1=O
inactive: [1] | [4] | [6] | [7] | [10] | [12] | [16] | [17] | [15]
active: [3] 4.38 µM | [11] 7.38 µM

CO/C=C(/C(=O)OC)c1ccccc1Oc1cc(Oc2ccccc2C#N)ncn1
inactive: [1] | [4] | [5] | [7] | [11] | [16] | [17] | [18] | [15]
active: [3] 2.46 µM | [10] 20 µM | [15] 9.41 µM and 2.03 µM

COc1cnc(OC)n2nc(NS(=O)(=O)c3c(OCC(F)F)cccc3C(F)(F)F)nc12
not listed: [2] | [7] | [13] | [14] | [16] | [17] | [18] | [19]
inactive: all other assays above

CCOc1cc(Oc2ccc(C(F)(F)F)cc2Cl)ccc1[N+](=O)[O-]
active: [3] 1.83 µM | [6] 0.845 µM | [8] 1.01 µM | [11] 5.41 µM
inactive: [1] | [19] | [7] | [10] | [12] | [14] | [15]
